A selection: hits, their analogues and other compounds. The true share with any hit is near 12%.
HP1b chromo inh: HTS for Inhibitors of HP1-beta Chromodomain Interactions with Methylated Histone Tails; hit rate 0.56% among 390,000; Chromobox protein homolog 1 (Homo sapiens), P83916; AlphaScreen HP1-beta / biotin-H3K9me3 peptide binding; AID 540317, 2011; Potency, µM (doses to about 114 µM), for the others: top-dose activity change, negative = inhibition, usual class: inhibitors; further: nearly all actives have a fitted effect of over 70% in size
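Compound inhibition of the preformed complex between 50 nM HP1-beta and 50 nM biotinylated H3K9me3 peptide was read by AlphaScreen. Buffer was PBS pH 7.4 with 0.01% Tween-20. Incubations ran 30 min at room temperature, with 10 ug/mL donor/acceptor beads.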
Sfp PPTase inh: qHTS Assay for Inhibitors of Bacillus subtilis Sfp phosphopantetheinyl transferase (PPTase); Potency, µM, for the others: largest response in the series, negative = inhibition, actives largely listed as inhibitors; Biochemical Sfp PPTase activity, qHTS; AID 1490, 2009; 4'-phosphopantetheinyl transferase ffp (Bacillus subtilis), Q9F4F7; hit rate 3.5% among 310,000;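 further: the enzyme is Sfp with the accession as filed and its product quenches rhodamine fluorescence; 0% = enzyme reaction without inhibitor and -100% = no enzyme wells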
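Fluorescence-quenching assay with 15 nM Sfp, 5 uM rhodamine-CoA and 12.5 uM BHQ-2-labelled ybbR peptide in pH 7.6 Hepes/MgCl2 buffer. Enzyme was pre-incubated with compound for 15 min at room temperature. Rate was taken from the 30-min fluorescence change (525/598 nm).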
L3MBTL1 block: qHTS Assay for the Inhibitors of L3MBTL1 | Lethal(3)malignant brain tumor-like protein 1 (Homo sapiens), Q9Y468 | AlphaScreen L3MBTL1–H3K9me1 peptide binding | Potency, µM (top dose mostly 57.1 µM), for inactives: at the top dose activity, negative = inhibition, actives largely listed as inhibitors | hit rate 0.66% among 230,000; further: on the % scale 0 is the no-effect control and ±100 the full control effect; nearly all actives have a fitted effect of over 60% in size
Target sequence (Q9Y468 whole entry, looked up): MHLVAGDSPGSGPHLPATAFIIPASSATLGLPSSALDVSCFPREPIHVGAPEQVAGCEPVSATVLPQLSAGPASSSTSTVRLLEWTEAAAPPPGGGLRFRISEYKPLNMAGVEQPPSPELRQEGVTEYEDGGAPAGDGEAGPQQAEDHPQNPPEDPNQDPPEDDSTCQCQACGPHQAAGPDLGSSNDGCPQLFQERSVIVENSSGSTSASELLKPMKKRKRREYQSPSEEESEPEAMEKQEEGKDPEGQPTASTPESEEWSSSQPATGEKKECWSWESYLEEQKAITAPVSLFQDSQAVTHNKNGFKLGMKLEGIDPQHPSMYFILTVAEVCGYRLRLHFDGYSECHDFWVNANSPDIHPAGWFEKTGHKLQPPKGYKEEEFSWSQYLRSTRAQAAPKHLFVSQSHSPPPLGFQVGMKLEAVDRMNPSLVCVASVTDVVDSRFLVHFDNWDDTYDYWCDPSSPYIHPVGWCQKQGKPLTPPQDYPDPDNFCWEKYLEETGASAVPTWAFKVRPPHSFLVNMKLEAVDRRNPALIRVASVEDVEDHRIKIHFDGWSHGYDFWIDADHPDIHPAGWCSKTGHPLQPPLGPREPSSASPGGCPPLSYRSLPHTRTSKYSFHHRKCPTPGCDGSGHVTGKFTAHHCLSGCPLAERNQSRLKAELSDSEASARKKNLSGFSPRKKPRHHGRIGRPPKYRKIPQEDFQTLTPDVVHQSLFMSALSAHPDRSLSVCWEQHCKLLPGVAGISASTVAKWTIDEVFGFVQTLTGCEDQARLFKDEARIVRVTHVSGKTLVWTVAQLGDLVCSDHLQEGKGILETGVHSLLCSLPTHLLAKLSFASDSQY
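AlphaScreen assay: L3MBTL1 (50 nM final) was preincubated 30 min at room temperature with biotinylated H3(1-15)K9me1 peptide (75 nM final), then 30 min with library compounds; streptavidin donor and nickel chelate acceptor beads (10 ug/mL final) added, 30 min dark.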
G9a inh: qHTS Assay for Inhibitors of Histone Lysine Methyltransferase G9a; Potency, µM (highest dose often 102 µM), inactives show top-dose activity, negative = inhibition, hits mostly inhibitors; AID 504332, 2011; G9a H3K9 monomethylation, AlphaScreen, 2 h; hit rate 8.8% among 350,000; Histone-lysine N-methyltransferase EHMT2 (Homo sapiens), Q96KQ7; further: on the % scale 0 is the no-effect control and ±100 the full control effect; nearly all actives have a fitted effect of over 75% in size
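Chemiluminescent proximity detection of H3K9 monomethylation, read after 10 min bead incubation in the dark. Reaction: 20 nM G9a, 500 nM biotin-H3K9 peptide, 20 uM SAM cofactor, 2 h, room temperature, following 15 min enzyme-compound preincubation.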
BAZ2B block: qHTS Assay for Inhibitors of BAZ2B; AlphaScreen BAZ2B-H3K14Ac peptide displacement; AID 504333, 2011; hit rate 4.4% among 360,000; Bromodomain adjacent to zinc finger domain protein 2B (Homo sapiens), Q9UIF8; Potency, µM (titrated, usually from 114 µM), for inactives: top-dose activity change, negative = inhibition, usual class: inhibitors; further: on the % scale 0 is the no-effect control and ±100 the full control effect; nearly all actives have a fitted effect of over 60% in size
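Inhibition is scored as reduced AlphaScreen emission. The BAZ2B/b-H3(5-23)K14Ac complex (50 nM each) in PBS pH 7.4, 0.01% Tween-20 meets compound (up to 110 uM) for 30 min at RT before bead addition.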
JMJD2A Tudor: qHTS Assay for Inhibitors of JMJD2A-Tudor Domain. AlphaScreen JMJD2A-Tudor / H3K4me3 peptide binding. Potency, µM (doses to about 114 µM), inactives show at the highest dose activity change, negative = inhibition, usual class: inhibitors. hit rate 4.4% among 390,000. AID 504339, 2011; further: on the % scale 0 is the no-effect control and ±100 the full control effect; nearly all actives have a fitted effect of over 50% in size
The depositor's hits bear a star; ? = inconclusive; . = no result given; ! = not confirmed by another sample; [ ] = remark or other dose. The call rests on the fitted dose curve; in most records, active means well fitted curve in the direction sought with a large enough effect; inconclusive means small, poorly fitted or top-dose-only effect, or another doubt; inactive means no such curve, though single readings can be large; an effect the other way counts as inactive or inconclusive. Potency means the concentration at half of the fitted maximal effect.

SMILES	HP1b chromo inh	Sfp PPTase inh	L3MBTL1 block	G9a inh	BAZ2B block	JMJD2A Tudor
COc1ccc(Br)cc1CNc1ccc2[nH]c(=O)[nH]c2c1	?	-9%	-14%[11.4 µM]	?	40µM*	50µM*
COc1ccccc1Cc1nnc(NC(=O)C2CCN(C(=O)c3ccco3)CC2)s1	?	45µM*	.	10µM*	-20%	-11%
C/C(=N\NC(=S)Nc1ccccc1C)c1ccc(O)cc1	?	25µM*	-22%	35µM*	?	?
O=C(Oc1ccccc1)C1O[C@@H]1c1ccccc1 (some centres undefined)	.	-3%	.	.	.	.
Cc1cc(N/N=C/c2c[nH]c3ccccc23)c2ccccc2n1	10%	-2%	-11%	.	-35%	-16%
COc1ccc(OCC(=O)N(Cc2sccc2C)C2CCS(=O)(=O)C2)cc1 (centres undefined)	52%	23%	.	71µM*!	?	-14%
CCC(C)c1ccc(NC(=O)CN(C)CC(=O)Nc2cccc(OC)c2)cc1 (centres undefined)	35%	-31%	.	50µM*	50µM*	5%
COc1ccc(CNCc2ccc(OC)c3ccccc23)cc1	-17%	3%	.	-18%	?	?
Cn1c2ccccc2c(=O)c2ccc(C#CC3(N)CCCCC3)cc21	77%	-16%	10%	40µM*	3%	6%
CCCCC(CC(O)COCCC)C(=O)NN (centres undefined)	35%	22%	10%	-3%	-2%	0%
CN(C)c1ccc(NC(=O)COC(=O)c2cc(=O)c3ccccc3o2)cc1	38%	-6%	3%	10µM*	-31%	-15%
CCOc1cc(/C=N/N2CCN(Cc3ccccc3)CC2)ccc1O	-16%	14%	?	?	?	?
COc1ccc(-n2c(CCc3ccccc3)n[nH]c2=S)cc1	9%	-10%	-5%[11.4 µM]	-117%	-34%	11µM*
O=C(CC1C(=O)N(c2ccccc2)C(=O)N1Cc1ccco1)Nc1ccccc1 (centres undefined)	0%	10%	2%	?	-37%	-30%
O=C(Nc1cccc(C(F)(F)F)c1)c1ccc2nc(-c3ccco3)c(-c3ccco3)nc2c1	-92%	28µM*	.	?	50µM*	20µM*
CCn1ccc2c(OCC(=O)Nc3ccccc3C(F)(F)F)cccc2c1=O	30%	.	.	-1%[59 µM]	2%	-2%
O=C(Nc1ccc(F)cc1Cl)C1Cc2ccccc2N1C(=O)c1ccccc1 (centres undefined)	2%	.	.	30%[59 µM]	-10%	-7%
CCCOc1ccc(Nc2nc(SC)ncc2C(=O)OCC)cc1	98%	.	.	99%[59 µM]	38%	59%
Cc1cc(-c2n[nH]c(=S)n2/N=C/c2ccc(C)o2)n[nH]1	?	-15%	-2%	7.9µM*	-29%	3.2µM*
COc1ccc2c(=O)c3c(=O)n(Cc4ccco4)c(-c4ccc(C)cc4)nc3oc2c1	9%	25µM*	.	?	?	89µM*
CCOC(=O)c1ccc(NC(=O)CC2C(=O)N(c3ccc(F)cc3)C(=O)N2Cc2ccc3c(c2)OCO3)cc1 (centres undefined)	42%	.	.	?	-5%	-21%
Cc1ccc(N2CC(C(=O)Nc3nnc(SCCN4CCOCC4)s3)CC2=O)cc1C (centres undefined)	29%	-6%	.	-35%[12.7 µM]	-13%	-13%
O=C1CC(c2cccc(O)c2)c2c(nc(SCc3ccccc3F)[nH]c2=O)N1 (centres undefined)	20%	.	.	-13%[59 µM]	?	-13%
COc1ccc(CCC(=O)NCc2nc3cccnc3n2Cc2ccc(C)cc2)cc1	24%[57 µM]	.	.	11%[59 µM]	-2%	-9%
O=C1[C@@H]2[C@@H](CN3CN(c4ccccc4)N=C(c4ccccc4)[C@@]23c2ccccc2)C(=O)N1c1ccccc1	?	.	.	.	.	89µM*
SMILES	HP1b chromo inh	Sfp PPTase inh	L3MBTL1 block	G9a inh	BAZ2B block	JMJD2A Tudor
COc1ccc(N2CCN(C(=O)c3cn(C)c(=O)c4c3c3ccccc3n4C)CC2)cc1	-11%	-15%	-20%	32µM*	45µM*	?
CC(C)OC(=O)c1nn2c(C(F)(F)F)cc(-c3ccco3)nc2c1Cl	27%	6%	9%	?	-6%	-4%
COc1ccc2c(C)cc(SCC(=O)NC3CCCCC3)nc2c1	21%	.	10%	.	.	-10%
CNC(=O)/C(C#N)=C/c1c(N2CCN(c3ccccc3)CC2)nc2c(C)cccn2c1=O	-16%	15%	.	20%[2.33 µM]	-2%	-14%
Cc1ccccc1C(=O)N1CCc2c([nH]c3ccccc23)C1C(F)(F)F (centres undefined)	?	5%	-19%	?	?	-35%
COC(=O)[C@@H]1C[C@@]2(O)[C@H](O)[C@H](O)[C@H](O)C[C@H]2N1Cc1ccc(N2CCN(C)CC2)cc1	.	-21%	.	.	.	.
CC(NC(=O)CNC(=S)N(Cc1cccs1)C1CCCC1)c1ccccc1 (centres undefined)	33%	12%	.	-47%	.	-15%
COc1ccccc1-n1ccnc1SCC(=O)NCc1ccco1	-31%	16%	16%	-38%	-39%	40µM*
O=S(=O)(c1ccc2ccccc2c1)n1nc(-c2ccco2)nc1NCc1ccc(F)cc1	24%	.	.	18µM*	?	-35%
NC(=O)C1CCN(C2CC(=O)N(Cc3ccc(N4CCCC4=O)cc3)C2=O)CC1 (centres undefined)	27%	1%	.	45µM*	-9%	?
COc1ccc(C(=S)N2CCCC2)cc1	41%	7%	?	?	-35%	10%[57.1 µM]
COc1cc(CNc2ccc(N3CCCC3)cc2)cc(Cl)c1OC	14µM*	14µM*	?	3.5µM*	35µM*	10µM*
CN(CC(=O)Nc1ccc(N2CCOCC2)cc1)C(=O)CCc1ccccc1Cl	-14%	.	-7%	25µM*	?	-23%
COc1cc(/C=C/c2nc(C#N)c(NC3CCCCC3)o2)cc(OC)c1OC	-16%	.	.	-1%[59 µM]	?	-6%
Cc1cccc(CNc2ccnc(-c3cccc(C#N)c3)n2)c1	.	-4%	.	1%[0.501 µM]	.	.
N#C/C(=C(/O)CSc1nnc(Cc2cccs2)n1C1CCCCC1)c1nc2ccccc2[nH]1	28%	-9%	-23%	?	31%	-18%
Cc1ccc(-c2nonc2NC(=O)c2ccco2)cc1C	29%	.	.	-50%[59 µM]	-3%	-17%
CCCCN(C)CCNC(=O)c1cc(-c2cccnc2)nc2ccc(S(=O)(=O)N3CCC(C)CC3)cc12	3%	3%	.	50µM*	-19%	?

Source: PubChem BioAssay
